Experimental data taken from ChEMBL document CHEMBL3988442, “University of Dundee, Small-Polar-MMV Screening Library” (2021).
In all, about 48,000 compounds went through this assay and about 13,000 (27%) showed an effect of 50% or more. Some of the results follow.

These compounds were tested on Wolbachia pipientis (assay: Anti-Wolbachia Cell-Based Screen). Settings: 5 µM.
Assay type: functional
Parameters: scale not given: in the data most compounds retested in dose-response had high values

With CC(C)c1noc(CS(=O)(=O)CC(=O)NCC(F)(F)F)n1 as the compound, how does the “Percent Effect” value read?
The value was -6.707%.

CC(=O)N(C)c1nc(Cn2nnnc2C(C)C)cs1 was tested. Which “Percent Effect” value did it give?
The value was 102.4%.

CC(C)c1cnc(CN(C)C2CCN(CCc3ccncc3)C2)o1 (configuration not stated) was tested. Which “Percent Effect” value did it give?
Its value is -3.327%.

How did the “Percent Effect” value turn out when COc1ncnc(N)c1CNCC(C)SC (configuration not stated) was run?
The value was 4.865%.

O=C(NCc1ccc(-n2cncn2)nc1)c1ccc2c(c1)CCO2 was tested. Which “Percent Effect” value did it give?
Its value is 2.792%.

For CC(C)C(=O)N1CCCc2c(cnn2-c2ccccc2)C1, which “Percent Effect” value is on record?
The value was 142.7%.

Cc1cc(-c2cnc(NC3CC3)nc2-c2ccoc2C)on1 was tested. Which “Percent Effect” value did it give?
The value was 65.28%.

For Cc1n[nH]cc1CNC1CCN(c2ccccc2)CC1.Cl, which “Percent Effect” value is on record?
Its value is -14.69%.

How did the “Percent Effect” value turn out when Cc1ccccc1C1(C(=O)N2CCCC(n3cncn3)C2)CC1 (configuration not stated) was run?
The value was 122.4%.

For CCSc1ccccc1C(=O)N1CC2(COC(C)(C)OC2)C1, which “Percent Effect” value is on record?
Its value is 0.7993%.

Which “Percent Effect” value does the source give for CN(Cc1nc(C2CC2)no1)C(=O)c1cccc(CC2CCNCC2)c1 here?
The value was -25.8%.

For CCN(Cc1noc(C)n1)C(=O)C(c1cccc(C)c1)N(C)C (configuration not stated), which “Percent Effect” value is on record?
The value was 1.236%.

For COCCOC1CCN(C(C(=O)O)c2ccc3c(c2)OCO3)CC1 (configuration not stated), which “Percent Effect” value is on record?
Its value is 111.3%.

With CCn1nc(CC(C)C)cc1C(=O)N1C[C@H](O)[C@@H](N2CCCCC2)C1 as the compound, how does the “Percent Effect” value read?
The value was -3.036%.

For CNC(=O)C1CN(C(=O)c2cccnc2)CCN(S(C)(=O)=O)C1 (configuration not stated), which “Percent Effect” value is on record?
The value was 102.1%.

How did the “Percent Effect” value turn out when Fc1cccc(NCc2ncc[nH]2)c1 was run?
Its value is -11.31%.

How did the “Percent Effect” value turn out when CC1(C)[C@H](Cc2cc(CN3CCOCC3)on2)C[C@@H]1NC(=O)C1CCC1 was run?
The value was 3.49%.

For CC(CS(C)(=O)=O)N(C(=O)c1ccc(Cl)s1)C1CC1 (configuration not stated), which “Percent Effect” value is on record?
Its value is -8.906%.

Which “Percent Effect” value does the source give for Cc1cnc(N2CCC3(CC2)CC3C(=O)NCC2CC2)nc1 (configuration not stated) here?
Its value is -18.23%.

How did the “Percent Effect” value turn out when COc1ccc2c(c1)CCN(CCC(=O)NC1CCCCC1)CC2 was run?
Its value is -10.31%.

With CN(C)C[C@@H]1CCC[C@@H]2CN(c3cccnc3)C[C@@H]21.O=C(O)C(F)(F)F as the compound, how does the “Percent Effect” value read?
Its value is 5.573%.

Which “Percent Effect” value does the source give for CCOc1ccc(C(=O)CCC(=O)NCCc2nncn2CC)cc1C here?
The value was -15.05%.

CCN(C(=O)c1cc2c([nH]c1=O)CCCC2=O)C1CCCCC1 was tested. Which “Percent Effect” value did it give?
Its value is 14.13%.

With O=C(CN1CCCCCC1)NCc1cccnc1Oc1ccccc1 as the compound, how does the “Percent Effect” value read?
The value was -1.634%.

With N#Cc1ccc(CNC(=O)NCCC(=O)NC2CCCC2)c(F)c1 as the compound, how does the “Percent Effect” value read?
Its value is 1.823%.

How did the “Percent Effect” value turn out when CCc1nccn1C1CCCN(C(=O)c2ccc(C(=O)NC)nc2)C1 (configuration not stated) was run?
The value was -5.671%.

Which “Percent Effect” value does the source give for Cc1cc(C)n(Cc2cc(C(=O)N[C@H]3CCCCNC3=O)n[nH]2)n1 here?
The value was 1.384%.

With CN(C)C(=O)CN1CC[C@]2(CN(CC3CC3)C[C@H]2c2ccccc2)C1=O.O=C(O)C(F)(F)F as the compound, how does the “Percent Effect” value read?
Its value is 97.34%.

How did the “Percent Effect” value turn out when Cc1nn(C)c(N(C)C)c1CNCC(O)c1ccccc1F (configuration not stated) was run?
The value was 78.77%.

How did the “Percent Effect” value turn out when CC(C)Cn1cncc1CNC1CCSCC1 was run?
Its value is 2.151%.

How did the “Percent Effect” value turn out when CC(=O)NCCNC(=O)CNC1CCCN(c2ccc(C)nn2)C1 (configuration not stated) was run?
The value was 88.86%.

For O=C(NCCNS(=O)(=O)c1ccc2c(c1)CCCC2)c1ccoc1, which “Percent Effect” value is on record?
The value was 1.057%.
